Measured values as given in PubChem BioAssay (EPA / NIEHS).
“And” between values parts separate entries of the source, which are not always exact repeats. Identical values can stand only once. Some structures have more than one record in an assay (separate samples or runs), and their calls can disagree. The source made the active and inactive calls. How the source made its calls: active means hit-call score of the fitted dose curve at least 0.9, where 1 is the maximum; inactive means score below 0.9.

How the values were obtained:
Details in all cases: mRNA level, 48 h; actives raise or lower the signal
[1] = read-out: Cytochrome P450 (CYP2B6), CYP2B6 (gene 1555); experiment: LTEA_HepaRG_CYP2B6: Life Technologies and Expression Analysis (LTEA) Assay for Cytochrome P450 (CYP2B6) using HepaRG (AID 2283481)
Outline: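 CYP2B6 transcript level quantified by qRT-PCR against three housekeeping genes, fitted bidirectionally relative to DMSO. HepaRG cultures received chemicals for 48 h, 8-point half-log series from 100 uM in 0.5% DMSO, duplicate wells, serum-free induction medium.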

[2] = read-out: Cytochrome P450 2C19 (Homo sapiens) (UniProt P33261); experiment: LTEA_HepaRG_CYP2C19: Life Technologies and Expression Analysis (LTEA) Assay for CYP2C19 using HepaRG (AID 2283482)
Outline: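 CYP2C19 transcript levels by qRT-PCR, normalized to three housekeeping genes, in HepaRG cells after 48 h chemical exposure. Eight-point half-log series topping at 100 uM, 0.5% DMSO vehicle. Increases and decreases both fitted against DMSO.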

CYP2C8 (gene 1558) = experiment: LTEA_HepaRG_CYP2C8: Life Technologies and Expression Analysis (LTEA) Assay for CYP2C8 using HepaRG (AID 2283483)
Outline: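 HepaRG (human liver line), 48 h chemical exposure, 8-pt half-log series from 100 uM, 0.5% DMSO vehicle. Readout: CYP2C8 transcript by qRT-PCR, housekeeping-normalized. Bidirectional fit vs DMSO baseline.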

CYP2C9 (gene 1559) = experiment: LTEA_HepaRG_CYP2C9: Life Technologies and Expression Analysis (LTEA) Assay for CYP2C9 using HepaRG (AID 2283484)
Outline: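 HepaRG, 48 h dosing, 8-pt half-log series, top 100 uM, 0.5% DMSO vehicle. Read-out: CYP2C9 transcript by TaqMan qRT-PCR, housekeeping-normalized (ACTB/GAPDH/POLR2A). Gain or loss fitted vs DMSO baseline.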

CYP2E1 (gene 1571) = experiment: LTEA_HepaRG_CYP2E1: Life Technologies and Expression Analysis (LTEA) Assay for CYP2E1 using HepaRG (AID 2283485)
Outline: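 Assay uses 48 h exposure of HepaRG hepatic cells, eight concentrations to 100 uM. Expression of CYP2E1 is quantified by TaqMan qRT-PCR with ACTB, GAPDH and POLR2A normalization; curves fitted in both directions relative to vehicle.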

CYP4A11 (gene 1579) = experiment: LTEA_HepaRG_CYP4A11: Life Technologies and Expression Analysis (LTEA) Assay for CYP4A11 using HepaRG (AID 2283486)
Outline: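 Readout is CYP4A11 transcript level by qRT-PCR, normalized to three housekeeping genes and fitted bidirectionally against 0.5% DMSO. Human HepaRG cells were treated 48 h, in duplicate, with an 8-point half-log series topping at 100 uM.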

[3] = read-out: Cytochrome P450 3A4 (Homo sapiens) (UniProt P08684); experiment: LTEA_HepaRG_CYP3A4: Life Technologies and Expression Analysis (LTEA) Assay for CYP3A4 using HepaRG (AID 2283487)
Outline: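 HepaRG, 48 h exposure, 8-pt CRC from 100 uM (half-log), 0.5% DMSO, duplicates; serum-free induction medium. Readout: CYP3A4 mRNA, qRT-PCR, ACTB/GAPDH/POLR2A normalization. Bidirectional fit vs DMSO.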

[4] = read-out: DNA damage-inducible transcript 3 (DDIT3), DDIT3 (gene 1649); experiment: LTEA_HepaRG_DDIT3: Life Technologies and Expression Analysis (LTEA) Assay for DNA damage-inducible transcript 3 (DDIT3) using HepaRG (AID 2283488)
Outline: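 Eight-point concentration-response (100 uM highest, half-log dilutions) in HepaRG, 48 h, duplicate wells. Endpoint: qRT-PCR mRNA, normalized (ACTB, GAPDH, POLR2A), bidirectional fitting with DMSO as baseline.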

[5] = read-out: Pro-epidermal growth factor (Homo sapiens) (UniProt P01133); experiment: LTEA_HepaRG_EGF: Life Technologies and Expression Analysis (LTEA) Assay for Epidermal growth factor (EGF) using HepaRG (AID 2283489)
Outline: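 EGF transcript measured by Fluidigm TaqMan qRT-PCR with three housekeeping genes for normalization, 48 h after dosing HepaRG cultures in duplicate (top 100 uM, half-log steps, 0.5% DMSO vehicle). Gain or loss relative to DMSO fitted.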

[6] = read-out: Early growth response protein 1 (EGR1) transcription factor, EGR1 (gene 1958); experiment: LTEA_HepaRG_EGR1: Life Technologies and Expression Analysis (LTEA) Assay for Early growth response protein 1 (EGR1) transcription factor using HepaRG (AID 2283490)
Outline: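 HepaRG, 48 h exposure, 8-pt half-log series from 100 uM, 0.5% DMSO vehicle; EGR1 transcript by TaqMan qRT-PCR (Fluidigm array), housekeeping-normalized; bidirectional fit relative to DMSO baseline.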

[7] = read-out: Ezrin (EZR), EZR (gene 7430); experiment: LTEA_HepaRG_EZR: Life Technologies and Expression Analysis (LTEA) Assay for Ezrin (EZR) using HepaRG (AID 2283491)
Outline: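 Read-out is EZR transcript level by qRT-PCR, normalized to three housekeeping genes and fitted bidirectionally against the DMSO control. Human HepaRG cells received test chemicals for 48 h at eight half-log concentrations up to 100 uM in 0.5% DMSO.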

[8] = read-out: Cytochrome P450 3A7 (Homo sapiens) (UniProt P24462); experiment: LTEA_HepaRG_CYP3A7: Life Technologies and Expression Analysis (LTEA) Assay for CYP3A7 using HepaRG (AID 2283492)
Outline: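 CYP3A7 transcript measured by qRT-PCR (ACTB, GAPDH, POLR2A normalization) after 48 h chemical exposure of HepaRG cells in duplicate. Eight half-log concentrations, maximum 100 uM, 0.5% DMSO vehicle; bidirectional curve fitting against DMSO baseline.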

CYP3A5 (gene 1577) = experiment: LTEA_HepaRG_CYP3A5: Life Technologies and Expression Analysis (LTEA) Assay for CYP3A5 using HepaRG (AID 2283493)
Outline: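 Readout was CYP3A5 mRNA by qRT-PCR. HepaRG cultures were exposed for 48 h in serum-free induction medium to chemicals at up to 100 uM, and responses were fitted in both directions relative to DMSO vehicle.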

[9] = read-out: Fatty Acid-Binding Protein 1 (FABP1), FABP1 (gene 2168); experiment: LTEA_HepaRG_FABP1: Life Technologies and Expression Analysis (LTEA) Assay for Fatty Acid-Binding Protein 1 (FABP1) using HepaRG (AID 2283494)
Outline: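 qRT-PCR readout of FABP1 transcript (normalized to three housekeeping genes) after 48 h chemical exposure of HepaRG cells; eight concentrations, half-log steps, max 100 uM, 0.5% DMSO vehicle; gain or loss fitted relative to DMSO baseline.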

[10] = read-out: Cytochrome P450 4A22 (Homo sapiens) (UniProt Q5TCH4); experiment: LTEA_HepaRG_CYP4A22: Life Technologies and Expression Analysis (LTEA) Assay for Cytochrome P450 4A22 (CYP4A22) using HepaRG (AID 2283495)
Outline: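 Gene expression measured by qRT-PCR against three housekeeping genes (ACTB, GAPDH, POLR2A), with gain or loss fitted relative to 0.5% DMSO vehicle. HepaRG cultures received 48 h chemical treatment, top concentration 100 uM, half-log steps, duplicate wells.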

[11] = read-out: Cytochrome P450 7A1 (Homo sapiens) (UniProt P22680); experiment: LTEA_HepaRG_CYP7A1: Life Technologies and Expression Analysis (LTEA) Assay for Cytochrome P450 7A1 (CYP7A1) using HepaRG (AID 2283496)
Outline: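 Using 0.5% DMSO as vehicle and baseline, chemicals were tested in duplicate over an 8-point range from 100 uM on HepaRG cells for 48 h; qRT-PCR signals were normalised to ACTB, GAPDH and POLR2A.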

[12] = read-out: growth arrest and DNA damage 45 (GADD45G), GADD45G (gene 10912); experiment: LTEA_HepaRG_GADD45G: Life Technologies and Expression Analysis (LTEA) Assay for growth arrest and DNA damage 45 (GADD45G) using HepaRG (AID 2283499)
Outline: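 GADD45G transcript level by qRT-PCR (housekeeping-normalized: ACTB, GAPDH, POLR2A) after 48 h chemical treatment of a single HepaRG lot in serum-free induction medium; eight-point half-log series up to 100 uM in 0.5% DMSO, duplicates, up- or down-regulation scored.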

[13] = read-out: Glutamate-cysteine ligase catalytic (GCLC), GCLC (gene 2729); experiment: LTEA_HepaRG_GCLC: Life Technologies and Expression Analysis (LTEA) Assay for Glutamate-cysteine ligase catalytic (GCLC) using HepaRG (AID 2283498)
Outline: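 HepaRG, 48 h exposure, 8-pt half-log series from 100 uM, 0.5% DMSO vehicle; TaqMan qRT-PCR for GCLC mRNA, housekeeping-normalized; bidirectional curve fit vs DMSO baseline.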

[14] = read-out: cysteine-aspartic acid protease (CASP8), CASP8 (gene 841); experiment: LTEA_HepaRG_CASP8: Life Technologies and Expression Analysis (LTEA) Assay for cysteine-aspartic acid protease (CASP8) using HepaRG (AID 2283480)
Outline: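 qRT-PCR readout of CASP8 mRNA, normalized to three housekeeping genes, after 48 h chemical exposure of HepaRG cells; 8-point half-log series, top 100 uM, 0.5% DMSO vehicle. Bidirectional curve fitting against DMSO baseline.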

Measured: AC50

Sequence of Cytochrome P450 2C19 (Homo sapiens) (P33261 whole entry, looked up): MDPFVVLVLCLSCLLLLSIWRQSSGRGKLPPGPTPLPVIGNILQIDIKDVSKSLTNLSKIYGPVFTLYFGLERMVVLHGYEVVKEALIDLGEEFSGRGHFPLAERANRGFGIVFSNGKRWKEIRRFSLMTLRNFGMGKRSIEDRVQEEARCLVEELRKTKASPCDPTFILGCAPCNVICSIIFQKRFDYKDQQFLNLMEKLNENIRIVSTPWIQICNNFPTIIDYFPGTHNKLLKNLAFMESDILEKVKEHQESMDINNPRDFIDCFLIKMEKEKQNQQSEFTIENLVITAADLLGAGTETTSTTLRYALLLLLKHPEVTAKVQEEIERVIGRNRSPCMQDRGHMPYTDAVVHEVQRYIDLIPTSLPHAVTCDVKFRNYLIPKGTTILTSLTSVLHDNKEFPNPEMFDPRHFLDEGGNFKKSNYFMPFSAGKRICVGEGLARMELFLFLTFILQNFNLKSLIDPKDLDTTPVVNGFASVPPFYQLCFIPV
Sequence of Cytochrome P450 3A4 (Homo sapiens) (P08684 whole entry, looked up): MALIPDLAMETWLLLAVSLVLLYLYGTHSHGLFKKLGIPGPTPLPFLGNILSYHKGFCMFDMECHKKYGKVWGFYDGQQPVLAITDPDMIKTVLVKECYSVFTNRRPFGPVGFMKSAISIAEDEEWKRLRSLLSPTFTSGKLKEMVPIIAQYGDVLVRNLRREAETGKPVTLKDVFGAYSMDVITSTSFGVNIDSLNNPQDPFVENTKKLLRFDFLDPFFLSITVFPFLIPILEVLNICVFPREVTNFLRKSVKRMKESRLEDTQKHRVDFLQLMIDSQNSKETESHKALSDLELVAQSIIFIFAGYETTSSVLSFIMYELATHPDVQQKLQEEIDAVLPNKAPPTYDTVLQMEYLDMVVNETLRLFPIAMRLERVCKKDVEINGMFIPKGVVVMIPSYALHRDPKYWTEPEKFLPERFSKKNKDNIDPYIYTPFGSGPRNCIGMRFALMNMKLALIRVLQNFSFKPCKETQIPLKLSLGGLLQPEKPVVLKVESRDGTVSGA
Sequence of Cytochrome P450 3A7 (Homo sapiens) (P24462 whole entry, looked up): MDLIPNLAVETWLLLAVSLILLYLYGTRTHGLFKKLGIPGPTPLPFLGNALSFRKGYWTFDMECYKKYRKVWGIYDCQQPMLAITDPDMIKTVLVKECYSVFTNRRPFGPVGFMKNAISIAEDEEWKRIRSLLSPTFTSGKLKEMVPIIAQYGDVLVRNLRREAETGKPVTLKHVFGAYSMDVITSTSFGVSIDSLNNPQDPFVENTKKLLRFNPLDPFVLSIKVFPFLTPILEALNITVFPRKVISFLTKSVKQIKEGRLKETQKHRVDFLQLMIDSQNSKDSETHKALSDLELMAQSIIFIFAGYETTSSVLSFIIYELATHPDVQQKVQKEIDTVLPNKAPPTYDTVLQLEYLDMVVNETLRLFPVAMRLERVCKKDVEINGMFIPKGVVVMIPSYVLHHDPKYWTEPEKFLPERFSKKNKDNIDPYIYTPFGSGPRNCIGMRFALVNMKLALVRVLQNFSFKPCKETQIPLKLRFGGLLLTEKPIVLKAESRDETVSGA

O=[N+]([O-])/N=C1\NCCN1Cc1ccc(Cl)nc1
active: [1] 13.2 µM | [2] 34 µM | CYP2C8 (gene 1558) 74.1 µM | CYP2C9 (gene 1559) 38.1 µM | CYP2E1 (gene 1571) 34.8 µM | [5] 30.2 µM | [9] 36 µM | [11] 34.1 µM
not listed: [13] | [14]
inactive: all other assays above

CC(C)(C)C(O)C(Oc1ccc(Cl)cc1)n1cncn1 (stereo not drawn)
active: [1] 2.21 µM and 3.37 µM and 1.68 µM | [2] 2.61 µM and 3.24 µM and 1.89 µM | CYP2C8 (gene 1558) 3.91 µM and 4.21 µM | CYP2E1 (gene 1571) 25.8 µM and 25.3 µM and 29.5 µM | CYP4A11 (gene 1579) 18.1 µM and 13.8 µM and 25.4 µM | [9] 50 µM and 21.4 µM | [10] 12.8 µM and 14.6 µM and 18 µM | [11] 8.02 µM and 9.92 µM and 1.24 µM
inactive: CYP2C8 (gene 1558) | CYP2C9 (gene 1559) | [4] | [5] | [6] | [7] | CYP3A5 (gene 1577) | [13] | [12]

CCCN(CCOc1c(Cl)cc(Cl)cc1Cl)C(=O)n1ccnc1
inactive: [14] | CYP3A5 (gene 1577)
active: [1] 31 µM | [2] 36.8 µM | CYP2C8 (gene 1558) 28.4 µM | CYP2C9 (gene 1559) 31.9 µM | CYP2E1 (gene 1571) 14.6 µM | CYP4A11 (gene 1579) 18.2 µM | [3] 36.2 µM | [4] 24 µM | [5] 12.1 µM | [6] 27.9 µM | [7] 31.1 µM | [8] 32.4 µM | [9] 32.9 µM | [10] 27.7 µM | [11] 33.2 µM | [13] 12.4 µM | [12] 13 µM
